High-throughput results: PubChem, National Center for Advancing Translational Sciences (NCATS)
A549 tox – counter-screen for Nrf2 inhibitors: cytotoxicity in A549 cells | A549 ARE-Fluc cells, CellTiter-Fluor viability, 18-24 h | Potency, µM (titrated, usually from 46 µM), for inactives: at the highest dose activity change, negative = cytotoxicity, actives largely listed as inhibitors | actives 0.16% (n = 390,000) | AID 504648; also: potency is read from the fitted curve at half-maximal effect; % is scaled to controls: 0 for no effect and ±100 for the full control effect
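A549 ARE_Fluc cells in 5% FBS OPTI-MEM were exposed to compounds in concentration-response for 18-24 h at 37 deg C. Viability was read by CellTiter-Fluor fluorescence (Ex 405/Em 525) after 30 min, before the luciferase read.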
Nrf2 activator – activates Nrf2 signaling; actives 0.31% (n = 410,000); AREc32 ARE-luciferase reporter (MCF7-derived line), luminescence, 24 h; Potency, µM (highest dose often 46.1 µM), without a hit: top-dose activation, actives largely listed as activators; also: potency is read from the fitted curve at half-maximal effect; % of control where 0% means no effect; nearly all actives have a fitted effect of over 65% in size
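Cells of the AREc32 ARE-luciferase line are plated in OPTI-MEM containing 5% FBS and left overnight at 37 deg C. Compounds are pinned in, incubation continues 24 hr, and firefly luciferase signal is then measured.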
BRCA1 expr act – BRCA1 expression activation. MCF7-BRCA1-FFLuc reporter, luminescence, 48 h; response scale: scaled: vehicle 0%, 10 µM genistein 100%. Potency, µM (titrated, usually from 46.1 µM), inactives show at the top dose activation, actives largely listed as activators. actives 1.1% (n = 380,000); also: potency is read from the fitted curve at half-maximal effect; nearly all actives have a fitted effect of over 80% in size
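48 h compound treatment of MCF7-BRCA1-FFLuc cells (phenol-red free MEM, 37 °C), then 15 min with luciferase substrate and luminescence imaging.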
IL-2 act – activates IL-2 in a cell-based reporter assay; IL-2 activation reporter assay, cell-based qHTS; stimulated with anti-CD3/CD4/CD28 beads; in transgenic mouse T cells; activation, % (series mostly up to about 46 µM); actives 0.065% (n = 360,000); AID 652025; in the data active = activation above about 50%; inconclusive = mostly about 30% to 49%; also: 0% is about no effect
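Unstimulated transgenic mouse T cells, 750 per well, received compound and, after 60 minutes, anti-CD3/anti-CD4 bead plus anti-CD28 stimulation. EGFP and DsRed were quantified after 18 hours.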
Nrf2 block – Nrf2 pathway inhibition. actives 2.1% (n = 360,000). A549 ARE-Fluc reporter, luciferase luminescence, 18-24 h. Potency, µM (highest dose often 46 µM), for inactives: at the top dose activity change, negative = inhibition, most hits filed as inhibitors; also: potency is read from the fitted curve at half-maximal effect; % is scaled to controls: 0 for no effect and ±100 for the full control effect; nearly all actives have a fitted effect of over 60% in size
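Two sequential reads on A549 ARE_Fluc cells exposed to compound for 18-24 h: a CellTiter-Fluor fluorescence read for viability, then a luciferase luminescence read for Nrf2/ARE activity.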
p53 reactivator – mutant p53 re-activation in reporter cells. Potency, µM (doses to about 92.2 µM), for the others: top-dose activity change, positive = activation, hits mostly activators. H1299 p53-A138V BP100-luciferase reporter, luminescence, 24 h. actives 0.063% (n = 320,000); also: potency is read from the fitted curve at half-maximal effect; % of control where 0% means no effect; nearly all actives have a fitted effect of over 45% in size
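p53-null H1299 cells stably carrying temperature-sensitive p53-A138V and a BP100-luciferase reporter were pinned with compounds (4-point, 1:5 series) and held 24 hrs at 37 deg C. Luminescence was read 10 min after detection reagent.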
* = called active by the depositor; ? = inconclusive; · = no result shown; [ ] = remark or other dose. The list is not random: actives were taken first. Their share in the collection is about 3.2%. Unless noted, calls follow the shape of the dose curve; as a rule, active = well fitted curve in the direction sought with a large enough effect; inconclusive = small, poorly fitted or top-dose-only effect, or another doubt; inactive = no such curve, though single readings can be large; an effect the other way counts as inactive or inconclusive.

SMILES	A549 tox	Nrf2 activator	BRCA1 expr act	IL-2 act	Nrf2 block	p53 reactivator
COc1ccc(CCNC(=O)COc2ccc(S(=O)(=O)NC3CCCCC3)cc2Cl)cc1	?	0.2%	-34.5%	-1.6	20.6µM*	-3.0%
O=C(NCCC1=CCCCC1)c1ccc([N+](=O)[O-])cc1	13.7%	0.0%[9.22 µM]	?	-0.3	?	?
COc1ccc(-c2csc(NC(=O)CC(C)C)n2)cc1	-13.0%	-0.4%	8.91µM*	-3.3	-40.1%	?
Cc1ccc(S(=O)(=O)N(C)C)cc1NC(=O)COC(=O)CCNS(=O)(=O)c1ccccc1	-9.3%	-0.9%	1.4%	-5.5	1.0%	0.5%
Cn1c(=O)c(=O)n(C)c2cc(S(=O)(=O)N3CCC(Cc4ccccc4)CC3)ccc21	11.1%	-0.2%	2.5%	0.1	0.6%	-5.3%
CCC1CCCCN1S(=O)(=O)c1ccc(NC(=O)c2cccnc2)cc1 (stereo unspecified)	10.4%	2.0%	-18.8%	-4.3	-19.3%	-2.5%
Cc1c(C(=O)N(C)C)sc2c1c(=O)n(-c1ccc(Cl)c(Cl)c1)c(=O)n2CC(=O)Nc1cccc(C(F)(F)F)c1	-7.0%	0.9%	·	·	·	·
CCn1c(CNC(=O)c2cc(OC)c(OC)c(OC)c2)cc2ccccc21	0.6%	0.5%	-50.6%	-2.6	20.6µM*	·
COc1ccc2c(Cl)c(C(N)=O)sc2c1	-5.5%	2.3%	10µM*	-2.5	4.6%	13.2%
COc1cccc(NC(=O)c2oc3ccccc3c2NC(C)=O)c1	-11.4%	3.1%	3.55µM*	0.5	·	25.2%
O=C(Nc1cccc(F)c1)C1CCCN(C(=O)c2ccc(Cl)cc2)C1 (stereo unspecified)	-11.4%	15.0%	-27.3%	-0.3	7.31µM*	5.1%
COc1c(Cl)cccc1NC(=O)c1c(NC(=O)Cc2ccccc2)sc2c1CCCC2	-2.1%	·	·	·	18.2%	·
COc1ccc(C2Nc3ccccc3C(=O)N2CCc2ccccc2)cc1COc1ccc(NC(C)=O)cc1 (stereo unspecified)	4.8%	·	·	·	4.5%	·
Cc1cccc(Nc2nc(N)c([N+](=O)[O-])c(N3CC(C)CC(C)C3)n2)c1 (stereo unspecified)	20.6µM*	-1.8%	-78.2%	-4.4	16.4µM*	-8.5%
O=C1CN(C(=O)COc2ccc(Cl)cc2Cl)c2ccccc2N1	0.7%	0.2%	23.2%	-2.1	-19.9%	-2.4%
O=C(Nc1cccc(NC(=O)c2cncc(Br)c2)c1)c1cncc(Br)c1	1.8%	-0.1%	-13.5%	-0.5	8.2µM*	9.1%
CC(C)[C@H](NC(=O)c1ccc([N+](=O)[O-])cc1Cl)C(=O)N1CCN(C/C=C/c2ccccc2)CC1	?	6.0%	-45.2%	0.2	23.1µM*	-0.2%
CCSC1(SCC)N=C(N)C2(C#N)C(c3ccccc3)NC3=C(CCC3)C12C#N (stereo unspecified)	3.8%	14.1µM*	-7.7%	-0.1	1.3%	3.5%
CCOC(=O)Cn1c(=O)n(C2CCCCC2)c2nc(-c3ccc(CC)cc3)nc(C(N)=O)c21	12.2%	-0.7%	2.9%	·	·	·
Cc1ccsc1CN(C)c1ncnc2ccc(-c3ccc4c(c3)OCO4)cc12	7.6%	·	·	·	0.0%	·
CCOc1cc2c(cc1OCC)C(c1c(F)cccc1Cl)CC(=O)N2 (stereo unspecified)	7.1%	1.3%	0.0%	·	?	·
CCOC(=O)C1=C(c2ccccc2)N=c2s/c(=C\c3cccc(O)c3)c(=O)n2C1c1cccs1 (stereo unspecified)	?	-0.8%	-76.4%	-0.7	25.9µM*	-1.8%
CC(=O)NC1CCCc2c1cnn2-c1ccc(C(C)(C)C)cc1 (stereo unspecified)	-8.3%	0.1%	5.6%	-0.9	-24.3%	-4.9%
